Here are results for 40 compounds from PubChem BioAssay (NCATS).

Inconclusive results are not listed. Active and inactive are the calls of the source. The call rests on the fitted dose curve; in most records, active means well fitted cell-killing curve with a large enough effect; inconclusive means small, poorly fitted or top-dose-only effect; inactive means no such curve, though single readings can be large or run the other way.
On the % scale 0 is the no-effect control and ±100 the full control effect.

This assay is described as follows: qHTS of pediatric cancer cell lines to identify multiple opportunities for drug repurposing: Primary screen for Saos-2 cells (AID 1347097). Further: nearly all actives have a fitted effect of over 40% in size. Particulars: Saos-2 viability, CellTiter-Glo ATP luminescence, 48 h; series mostly up to 46 µM. An excerpt: Drug repurposing or repositioning has been offered as a strategy for drug development in oncology programs. This approach has special potential for childhood cancers and other rare or orphan diseases, where the expected return on new drug development has been a disincentive to pharmaceuticals. […] In this project we exploit the poly-pharmacology of drugs to discover new indications via phenotypic screening of a panel of 19 well-characterized cell lines derived from solid tumors seen in children and adolescents. The goal is to identify approved drugs with previously unrecognized anticancer properties that has the potential to reveal new mechanisms and biological processes involved in carcinogenesis or drug resistance. We employed a titration-based paradigm (quantitative high-throughput screening or qHTS), where all compounds were tested at multiple concentrations for their effect on cell viability. Concentration-response curves (CRCs) were derived directly from the primary screen, and both potency and efficacy values were used to identify compounds with robust bioactivity profiles. We screened the NIH Chemical Genomics Center (NCGC) Pharmaceutical Collection (NPC) and Mechanism Interrogation Plate (MIPE) small molecule collections of approved and investigational compounds against these cell lines; and measured metabolically active cells after 48 hours of compound treatment as a proxy for cell viability. […] Assay Submitter: Nathalia J. Martinez, National Center for Advancing Translational Sciences, National Institutes of Health, Rockville, MD, USA; email: natalia.martinez@nih.gov Shen, M et al. Quantitative high-throughput phenotypic screening of pediatric cancer cell lines identifies multiple opportunities for drug repurposing. Oncotarget 2017 Dec 19;9(4):4758-4772. PMID 29435139.
The cells were obtained from University of North Carolina (UNC), Pediatric Preclinical Testing Program (PPT), and Coriell Institute (CI). qHTS cell viability assay: Cells were assayed in growth media at a density of 500-1,000 cells/well. Five microliters of cells were dispensed into 1,536-well, white, solid-bottom, TC-treated plates (Greiner Bio One) using a multidrop dispenser and incubated at 37 degrees C, 5% CO2, under a humidified atmosphere for 5 hours. Twenty-three nanoliters of compounds and controls (neutral control DMSO or positive control bortezomib at final concentration of 2.3 µM) were subsequently transferred by Kalypsys pintool. For primary screens, the MIPE collection was tested at 11-point dilutions (final concentrations range from 0.78 nM to 46 µM) and the NPC collection at 8-point dilutions (final concentrations range from 0.59 nM to 46 µM). Compounds tested in follow-up screens were assayed at 11-point dilutions. Cells were incubated for 48 hours, followed by addition of 3 µL of CellTiter-Glo (Promega). After a 15 min incubation at room temperature, samples were analyzed for luminescence intensity using a ViewLux High-throughput CCD imager equipped with clear filters.
Background: qHTS replaces the single test concentration by a dilution series.
In the case of `COc1ccc(NS(=O)(=O)c2ccc(N)cc2)nn1`, the call was inactive.
`OCCN1C[C@H](O)[C@@H](O)[C@H](O)[C@H]1CO`: the result was inactive.
Take `COc1nccnc1NS(=O)(=O)c1ccc(N)cc1`: the result was inactive.
For `NS(=O)(=O)c1ccc(NC(=O)CCC(=O)O)cc1`, the compound was classed as inactive.
Still for that read-out and setting: then `O=C(O)Cc1cn(-c2ccccc2)nc1-c1ccc(Cl)cc1`, with “inactive”; and `CNc1c2c(nn1C)CCCC2`, with “inactive”.
For the compound `NC(N)=NS(=O)(=O)c1ccc(N)cc1`, the outcome was inactive.
As to `O=S1(=O)OC(c2ccc(O)cc2)(c2ccc(O)cc2)c2ccccc21`, the compound was called inactive.
Take `CC(C)C[C@@H](N)C(=O)O`: the compound was called inactive.
On the same count and under the same terms, next, `NC(=O)CC[C@@H](N)C(=O)O`: “inactive”; `Cn1c([N+](=O)[O-])cnc1COC(N)=O`: “inactive”.
On the same count and under the same terms, then `O=C(O)/C=C/c1ccc(Cn2ccnc2)cc1`, with “inactive”; and `CN[C@@H]1[C@@H](O)[C@@H](O[C@@H]2[C@H](O)[C@H](O[C@H]3OC(CN)=CC[C@H]3N)[C@@H](N)C[C@H]2N)OCC1(C)O` (stereo not given in full), with “inactive”; and `O=C(O)c1ccccc1C(=O)Nc1ccc(S(=O)(=O)Nc2nccs2)cc1`, with “inactive”.
For `CC1CCN(CCCC(=O)c2ccc(F)cc2)CC1`, the outcome was inactive.
As to `NC(=O)NS(=O)(=O)c1ccc(N)cc1`, the call was inactive.
Still for that read-out and setting: then `CCN[C@H]1CN(CCCOC)S(=O)(=O)c2sc(S(N)(=O)=O)cc21`, with “inactive”; and `O=C1c2ccccc2S(=O)(=O)N1CCCCN1CCN(c2ncccn2)CC1`, with “inactive”; and `CCc1cccc(CC)c1NC(=O)CN(CC(=O)O)CC(=O)O`, with “inactive”.
In the case of `Cc1cc(C)c(NC(=O)CN(CC(=O)O)CC(=O)O)c(C)c1Br`, the outcome was inactive.
Same read-out and setting: then `CC(C)CCOC(=O)c1ccc(N(C)C)cc1`, with “inactive”.
In the case of `CO[C@@]1(NC(=O)C(C(=O)O)c2ccc(O)cc2)C(=O)N2C(C(=O)O)=C(CSc3nnnn3C)CO[C@@H]21` (stereo not given in full), the compound was classed as inactive.
On to `CN1C[C@@H]2C[C@H]1CN2c1cc2c(cc1F)c(=O)c(C(=O)O)cn2C1CC1`, for which the call was inactive.
As to `COc1cc(C(=O)NCCCCCC(=O)O)cc(OC)c1OC`, the compound was called inactive.
For `CCCCCCCC(=O)OCC(COC(=O)CCCCCCC)OC(=O)CCCCCCC`, the call was inactive.
On the same count and under the same terms, next, `CCOc1cc(NC(C)=O)ccc1C(=O)OC`: “inactive”; `Cn1cc(C(=O)[C@@H]2CCc3nc[nH]c3C2)c2ccccc21`: “inactive”.
Still for that read-out and setting: next, `O=C(NCCCN1CCOCC1)c1ccc(Cl)cc1`: “inactive”; `NC(=O)N[C@@H](CCC(=O)O)C(=O)O`: “inactive”; `Cn1c(=O)c2c(ncn2CCO)n(C)c1=O`: “inactive”.
Regarding `N[C@@H](Cc1ccc(O)cc1)C(=O)O`, the activity change, negative = cytotoxic is 14.8% [at 9.22 µM] (inactive).
For `O=C(CN1CCNCC1)NC1CCCCC1`, the result was inactive.
The same measure, in the same setting: next, `O=c1[nH]cnc2nc[nH]c12`: “inactive”; `CCOC(=O)c1cccnc1`: “inactive”.
Same read-out and setting: then `Cc1c(C(=O)NCCO)[n+](=O)c2ccccc2n1[O-]`, with “inactive”; and `CC(=O)Nc1ccccc1`, with “inactive”; and `CC1(C)S[C@@H]2[C@H](NC(=O)C(C(=O)O)c3ccccc3)C(=O)N2[C@H]1C(=O)O` (stereo not given in full), with “inactive”.
Consider `CCCCCC(N)=O`, for which the compound was classed as inactive.
The same measure, in the same setting: then `CC(=O)NCc1c(I)c(NC(C)=O)c(I)c(C(=O)O)c1I`, with “inactive”; and `O=C(O)C(S)C(S)C(=O)O` (stereo not given), with “inactive”.
